This is a sample that favours compounds with a hit; in the whole collection about 11% have one here.
AmpC inh detg – inhibitors of E. coli AmpC beta-lactamase with detergent. AID 485294. Potency, µM (doses to about 114 µM), without a hit: at the top dose activity change, negative = inhibition, actives largely listed as inhibitors. AmpC hydrolysis of nitrocefin, absorbance 480 nm, 0.01% Triton. P00811. actives 0.041% (n = 370,000);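 note: 0% = no-compound wells and -100% = no-enzyme wells; nearly all actives have a fitted effect of over 25% in size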
Target sequence (P00811 whole entry, looked up): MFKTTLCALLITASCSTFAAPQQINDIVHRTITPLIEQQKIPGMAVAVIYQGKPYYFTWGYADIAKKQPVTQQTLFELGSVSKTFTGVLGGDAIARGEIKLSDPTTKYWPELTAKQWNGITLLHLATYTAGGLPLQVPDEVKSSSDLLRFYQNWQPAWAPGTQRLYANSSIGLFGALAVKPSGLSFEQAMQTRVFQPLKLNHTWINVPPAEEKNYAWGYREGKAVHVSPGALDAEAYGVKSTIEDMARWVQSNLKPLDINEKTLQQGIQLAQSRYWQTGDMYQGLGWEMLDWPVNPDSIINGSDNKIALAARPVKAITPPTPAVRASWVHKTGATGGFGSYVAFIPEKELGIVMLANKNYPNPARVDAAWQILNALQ
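AmpC (5.3 nM in the dispensed reagent) in 20 mM phosphate pH 7.0 with 0.01% (detergent screen) or 0.0001% Triton X-100 was preincubated with compounds for 15 min at room temperature. Nitrocefin was then added from an 800 uM solution, and hydrolysis was followed at 480 nm.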
AmpC no deterg – blocks E. coli AmpC beta-lactamase in detergent-free assay; P00811; AmpC nitrocefin hydrolysis, absorbance 480 nm, 0.0001% Triton; Potency, µM (titrated, usually from 57.1 µM), for the others: at the highest dose activity change, negative = inhibition, most hits filed as inhibitors; actives 0.52% (n = 330,000); AID 485341;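 note: plate controls were no compound for no effect and no enzyme for full effect; nearly all actives have a fitted effect of over 20% in size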
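AmpC (5.3 nM in the dispensed reagent) in 20 mM phosphate pH 7.0 with 0.01% (detergent screen) or 0.0001% Triton X-100 was preincubated with compounds for 15 min at room temperature. Nitrocefin was then added from an 800 uM solution, and hydrolysis was followed at 480 nm.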
HCV inhibitor – inhibitors of hepatitis C virus infection. Huh7.5.1 HCVcc-Cre infection, luciferase reporter, 44 h. Potency, µM (doses to about 41.8 µM), for the others: at the highest dose activity change, negative = inhibition, actives largely listed as inhibitors. actives 3.4% (n = 340,000)
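Infectious HCV cell culture screen: compound-treated cells (1,000/well, pre-plated 4 h) are infected with HCVcc-Cre at roughly 0.5 moi and grown 44 h. Infection is quantified by luciferase signal after 15 min substrate incubation at room temperature.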
Pf growth 96h – P. falciparum growth inhibition at 96 hours; P. falciparum luciferase reporter growth, 96 h; actives 6.9% (n = 320,000); Potency, µM (titrated, usually from 28.7 µM), inactives show at the highest dose activity change, negative = inhibition, hits mostly inhibitors
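P. falciparum expressing integrated firefly luciferase grown in erythrocytes (2% hematocrit, 0.05% parasitemia final) with compounds for 96 hours at 37 C, 5% CO2. Growth inhibition read as loss of luminescence after adding luciferase detection reagent.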
AMA1-RON2 inh – disrupts binding of P. falciparum AMA1 to RON2; AlphaScreen AMA1-biotinylated RON2 peptide binding; actives 0.2% (n = 360,000); Potency, µM (highest dose often 58.2 µM), for the others: at the highest dose activity change, negative = inhibition, actives largely listed as inhibitors;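 note: 0% = vehicle wells and -100% = peptide control; nearly all actives have a fitted effect of over 45% in size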
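AMA1 (3D7) with his tag at 25 nM final met compounds first, then biotinylated RON2 peptide at 25 nM; detection used donor plus acceptor beads, 10 µg/mL apiece, read by AlphaScreen after 30 min at room temperature.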
Pf growth 48h – P. falciparum growth inhibition at 48 hours (one generation) | P. falciparum luciferase growth in erythrocytes, 48 h | Potency, µM (top dose mostly 28.7 µM), inactives show at the highest dose activity change, negative = inhibition, usual class: inhibitors | AID 504832 | actives 5.9% (n = 310,000)
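Read-out is firefly luciferase luminescence from an integrated reporter in P. falciparum, so falling signal marks reduced parasite growth. Infected erythrocytes were at 2% hematocrit and 0.1% parasitemia (final) in Albumax-supplemented RPMI 1640.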
* = called active by the depositor; ? = inconclusive; . = no result shown; ! = not active in a repeat; [ ] = another dose, or the depositor's remark. Calls come from the whole dose curve; as a rule, active = well fitted curve in the direction sought with a large enough effect; inconclusive = small, poorly fitted or top-dose-only effect, or another doubt; inactive = no such curve, though single readings can be large; an effect the other way counts as inactive or inconclusive. Unless noted, % is set by controls: 0 for no effect and ±100 for the full control effect; potency is the fitted concentration of half-maximal effect.

SMILES	AmpC inh detg	AmpC no deterg	HCV inhibitor	Pf growth 96h	AMA1-RON2 inh	Pf growth 48h
CCOC(=O)C1(Cc2cccc(F)c2)CCN(CC2CC2)CC1	3.9%	19.2%	8.0%	14.7µM*	16.4%	17.0%
CN(C)c1oc(-c2ccc(COc3ccccc3)o2)nc1C#N	5.5%	.	.	.	.	.
CCn1c(Cc2cccn2C)nnc1SCC(=O)c1ccc(C)cc1	3.8%	53.0%	-14.3%	14.7µM*	-3.2%	13.1µM*
CCCN1C(=O)c2ccccc2NC1c1ccc(Br)cc1 (stereo not drawn)	2.5%	-28.6%	-46.0%	-1.4%	1.9%	?
Cc1cccc(-c2nc(SCC(=O)N3CCc4ccccc43)c3c(=O)n(C)c(=O)n(C)c3n2)c1	17.9%	.	.	.	.	.
CCn1cc(C(=O)NCCC(C)C)c(=O)c2cc(F)c(N3CCN(C(=O)c4ccco4)CC3)cc21	?	38.7%	-15.7%	2.33µM*	-2.7%	?
COc1cccc(C2C3=C(N=c4s/c(=C\c5ccc(OCC(=O)O)cc5)c(=O)n42)c2ccccc2CC3)c1 (stereo not drawn)	-4.5%	13.6%	-11.4%	?	-16.1%	?
COc1ccc(C(CNC(=O)COc2ccc(Cl)c(C)c2)N2CCOCC2)cc1 (stereo not drawn)	2.0%	.	.	.	.	.
Cc1cccc(CNC(=O)c2ccc(NC(=O)N3CCSc4ccccc43)cc2)c1	13.6%	.	.	.	.	.
O=C(NCCCN1CCCC1=O)c1ccc2c(c1)NC(=O)c1ccccc1S2	?	-4.0%	8.4%	-13.4%	-1.0%	.
Cc1ccc(-c2nnn(CC(=O)N(CC(=O)NC3CCCCC3)c3ccc(F)c(Cl)c3)n2)o1	?	-17.6%	?	-6.2%	0.0%	-19.5%
CCOc1ccc(CCNC(=O)c2cccc(-n3c(C)nc4cccnc43)c2C)cc1	23.8%	.	.	.	.	.
CC(=O)c1ccc(NC(=O)CSc2nc(C3CC3)nc3ccccc23)cc1	-9.2%	3.5%	-22.6%	-57.2%	3.8%	?
Cc1cc(/C=N/NC(=O)c2ccccn2)c(C)n1-c1cccc([N+](=O)[O-])c1	2.4%	-1.6%	?	4.65µM*	12.0%	-6.3%
CC(C)(C)NC[C@H](O)COc1nsnc1N1CCOCC1	?	-8.3%	20.4%	0.675µM*!	5.5%	2.39µM*!
Nc1c(C(=O)NCCN2CCOCC2)c2nc3ccccc3nc2n1Cc1ccco1	?	170.9%	4.2%	?	0.4%	9.28µM*
Cc1cccc(/C=C2/Sc3ccc(C(=O)NCCCN4CCOCC4)cc3NC2=O)c1	-0.1%	58.8%	.	354.2%	.	?
CCOC(=O)C1(Cc2cccc(F)c2)CCN(Cc2nc(CC)[nH]c2C)CC1	-1.3%	54.7%	?	42.2%	4.0%	3.29µM*
O=C(NCCCc1nc2ccccc2[nH]1)c1ccco1	7.6%	-4.3%	6.8%	9.28µM*	-4.8%	27.3%
CCOC(=O)c1sc(=S)n(-c2ccccc2)c1SC	?	-11.9%	?	13.1µM*	-11.9%	11.7µM*
COc1ccccc1OCCNc1cc(N2CCCCC2)ccc1[N+](=O)[O-]	-16.5%	-28.8%	?	-10.7%	?	1.9%
Cc1ccc(NC(=S)NC(=O)c2c(-c3ccccc3Cl)noc2C)cc1	1.0%	-25.8%	-10.1%	?	22.9%	10.4µM*
Cc1cc(C)n(-c2nc(NCCO)c3c4c(sc3n2)CCCC4)n1	-5.8%	114.3%	7.08µM*	-8.4%	17.2%	?
COc1ccc(S(=O)(=O)N2CCCCCC2)cc1C(=O)NCc1cccs1	-5.2%	-16.7%	?	?	17.1%[11.6 µM]	14.7µM*
COc1cc(NC(=O)CC(c2cccs2)N2Cc3ccccc3C2=O)cc(OC)c1OC (stereo not drawn)	12.2%	.	.	.	.	.
SMILES	AmpC inh detg	AmpC no deterg	HCV inhibitor	Pf growth 96h	AMA1-RON2 inh	Pf growth 48h
N#CC(=C1C=C(Br)C(=NO)C=C1Cl)c1ccc(Cl)cc1	.	.	.	.	20µM*	.
CCc1ccc2nc(N(Cc3cccnc3)C(C)=O)sc2c1	4.0%	.	.	.	.	.
Nc1cc(OC(=O)c2c(F)cccc2Cl)nn1S(=O)(=O)c1ccccc1	-13.9%	?	15.0%	10.4µM*	-3.6%	22.6%
COc1cc(/C=C2/SC(=Nc3ccc(O)cc3)NC2=O)cc(OC)c1O	-1.6%	-33.6%	?	1.85µM*	-7.3%	3.7µM*
COc1ccc(CCNC(=O)c2ccc(OCc3c(C)noc3C)c(OC)c2)cc1	.	-6.2%	0.9%	.	9.2%	.
CCC(C(=O)NC1CCCC1)N(Cc1ccco1)C(=O)Cn1nnc(-c2ccc(C)cc2)n1 (stereo not drawn)	19.3%	66.5%	?	9.28µM*	-6.8%	?
CCOc1ccc(CCNC(=O)c2ccc(Cn3c(=O)c4cccn4c4cccnc43)cc2)cc1	3.8%	.	.	.	.	.
CC(C)CNC(=O)C(=O)Nc1c2c(nn1-c1ccccc1)CS(=O)(=O)C2	-0.7%	.	.	.	.	.
COC(=O)c1cc2oc3ccccc3c2n1Cc1nc(-c2ccc(OC)cc2)oc1C	5.3%	.	.	.	.	.
O=C(O)C(Cc1ccc(F)cc1)c1ccccc1 (stereo not drawn)	-2.8%	-13.9%	13.4%	3.29µM*	6.4%	47.0%

Screening data: PubChem, National Center for Advancing Translational Sciences (NCATS)
